Hits are enriched below; roughly 4.1% of the tested compounds scored in any of these assays.
IDE cell activ – IDE (human) activation, cell-based; activation, % at 5.96 µM; HEK cells, FAbeta-B cleavage, fluorescence polarization; 0% vehicle, 100% cell-free pure enzyme wells; 0.073% of 340,000 active; P14735;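 active means activation above the mean of all tested compounds plus 3 SD, set per screening campaign, cut at about 17% in these data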
ALR H2O2 inh – inhibitors of human sulfhydryl oxidase ALR. 3.8% of 290,000 active. inhibition, % (concentration not given with the values). P55789. AID 485317. purified ALR, DTT oxidation, H2O2 HRP-luminol luminescence;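 active means mean replicate inhibition above about 79%, with every replicate also reaching it, limit read from the data; inconclusive means only one of the two criteria met; inactive means mean below limit and not every replicate reaching it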
PolyA inhibitor – yeast polyadenylation inhibition. S. cerevisiae SKY197-pL101 polyadenylation reporter, beta-gal luminescence; efflux-impaired pdr1/pdr3 knockout yeast; score 100 = 6 SD above DMSO. activity score, % at 12 µM. 0.02% of 300,000 active;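 active means lowest replicate activity score at least 50, where 100 means six control SD above control mean; inconclusive means lowest score under 50 but half or more replicates reach 50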;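 further: yeast exposed to compound for 9 h at 30 °C; higher score means more reporter readthrough which indicates perturbed polyadenylation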
IDE inh – inhibits human insulin-degrading enzyme in HEK cells; P14735; FAbetaB cleavage, fluorescence polarization; inhibition, % at 5.59 µM; 0.41% of 320,000 active; AID 434962;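 active means percent inhibition above the average of all tested compounds plus 3 SD, set per screening campaign, cut at about 16% in these data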;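 further: IDE supplied by intact live HEK cells; FP after avidin binding of uncleaved biotin substrate so inhibition keeps polarization high; 0% = DMSO wells and 100% = 60 µM reference IDE inhibitor Ii1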
CaV13 ICDI inh – Disruptors of the CACNA1D IQ motif to Ca2+-dependent inactivation inhibitor domain association, primary screening, Förster resonance energy transfer in intact living …; inhibition, % at 12.3 µM; HEK cells, CFP/YFP FRET ICDI-IQ, plate reader, 10 min; percent FRET-ratio fall versus neutral wells; 0.098% of 340,000 active;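 active means mean replicate inhibition of at least 30% and at least 1% of replicates passing that level; inconclusive means only one of the two criteria is met; inactive means neither criterion is met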;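 further: 0% = median of the neutral control wells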
M18AAP inhibitor – blocks P. falciparum M18 aspartyl aminopeptidase. inhibition, % at 7.35 µM. recombinant PfM18AAP, H-Glu-NHMec fluorogenic cleavage. 1.2% of 290,000 active;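 active means inhibition above the campaign mean inhibition over all tested compounds plus 3 SD, cut at about 28% in these data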;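 further: 0% = plate median of test compound wells and 100% = 2 mM ZnCl2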
* marks the source's active call; other numbers are inactive results; ? = inconclusive; · = no result shown; + = active, no number.

SMILES	IDE cell activ	ALR H2O2 inh	PolyA inhibitor	IDE inh	CaV13 ICDI inh	M18AAP inhibitor
CC(=O)Nc1ccc(-c2csc(Nc3ccccn3)n2)cc1	-4	6	-4	0	-2	-1
Cc1ccc(NC(=O)CN2C(=O)C(=O)N(C3CCCC3)C2=O)cc1Cl	-4	1	·	1	-5	·
COc1nc(-c2ccccc2)cc(-c2ccc(OC)c(OC)c2)n1	-5	-1	-17	3	-4	-1
O=C(NNC1=Nc2cc([N+](=O)[O-])ccc2OC1)c1ccccc1Cl	9	-2	17	-6	-6	11
O=C(NCC(=O)N1CCN(c2ccccc2O)CC1)c1ccc2c(c1)OCO2	1	43	?	1	·	22
N#C/C(=C/c1ccc(N2CCOCC2)o1)C(=O)Nc1ccccc1	-98	·	-6	·	14	5
O=C(O)c1cc(NCc2cccs2)ccc1N1CCOCC1	8	98*	10	-7	-4	-4
COc1cc(OC)cc(-c2cn[nH]c2N)c1	4	99*	12	-1	-4	-5
CC(=O)Nc1ccc(SCC(=O)c2cc(C)n(-c3ccccc3F)c2C)cc1	-3	98*	-13	2	-4	6
CCc1sc(C(=O)Nc2cccnc2)cc1Br	-8	0	9	7	·	6
O=C(c1ccc(Br)o1)N1CCN=C1SCc1cccnc1	6	100*	8	1	7	7
COc1ccc2[nH]c3c(N4CCN(Cc5ccc6c(c5)OCO6)CC4)ncnc3c2c1	-2	97*	-11	15	·	6
C=CCn1c(CCSCc2ccccc2)n[nH]c1=S	-1	94*	3	2	-5	21
O=C(CSc1nc2[nH]c(=O)cc(O)c2s1)Nc1cccc(Br)c1	4	99*	·	6	-6	·
COc1ccc(/C=C2/C(=O)N(c3c(F)c(F)c(F)c(F)c3F)N=C2C)cc1	2	90*	3	-2	-1	16
Cc1ccc(C(=O)COC(=O)CNC(=O)c2ccccc2)s1	1	-2	·	5	-5	·
CC/C(C)=N/Nc1nc(-c2cc3cccc(OC)c3oc2=O)cs1	·	98*	12	3	-5	20
O=C(CSc1nc2ccccc2c(=O)[nH]1)Nc1ccc(C(=O)O)cc1	10	·	10	6	-7	-6
S=c1[nH]nc(Cc2noc3ccccc23)n1-c1ccc(Cl)cc1	-8	92*	-3	2	-3	28
CCOC(=O)/C(=N\Nc1ccccc1Cl)N(C)C1CCCCC1	0	99*	-13	1	-4	1
CCCCc1nnc(NC(=O)CSc2nc(=O)cc(N)n2-c2cccc(C)c2)s1	8	98*	7	10	-8	3
CC(=O)NNC(=S)NCCc1ccccc1	3	53	1	7	-3	30*
COC(=O)[C@]12C[C@H](CC(=O)N3CCOCC3)C(=O)N(Cc3ccccc3)C1=C[C@H](C(C)C)O[C@@H]2C1CC1	·	·	·	·	-5	·
NC1=NN=C(c2ccc3c(c2)OCCO3)CS1	-8	99*	9	9	-2	13
Cc1occc1-c1nnc(SCC(=O)c2ccc(F)cc2)o1	1	97*	8	7	·	-3
SMILES	IDE cell activ	ALR H2O2 inh	PolyA inhibitor	IDE inh	CaV13 ICDI inh	M18AAP inhibitor
O=C1CCCCN1CCc1c[nH]c2ccccc12	-4	87*	8	-2	-5	-9
CCCn1c(/C=C/c2ccccc2)nc2ccccc21	-2	1	-35	0	-4	12
Nc1ccc2c(c1)COc1ccccc1O2	-4	99*	6	-2	-4	0
CC(=O)c1ccccc1NC(=O)CSCc1nc2sc(C)c(C)c2c(=O)[nH]1	-5	·	·	·	-3	·
CCOC(=O)/C(=N\Nc1cc(Cl)ccc1Cl)N1CCOCC1	4	98*	2	-1	2	-5
N#C/C(=C\c1cccc([N+](=O)[O-])c1)C(=O)NCc1cccnc1	-1	·	5	-5	-8	0
O=C(Nc1cccnc1)c1cccc(F)c1	2	-2	-13	3	-3	1
CC(=O)Nc1ccc(SCC(=O)N(CCC#N)c2ccc(C)cc2)cc1	4	97*	-6	3	-6	4
CC1Cc2cc(S(=O)(=O)N3CCC(C(=O)Nc4ccccn4)CC3)ccc2N1C(=O)C1CCC1 (centres undefined)	-3	2	-22	7	-2	3
Cc1c(Cl)cccc1N=C(N)N=C(N)N	-1	-7	-1	1	-19	-2
C=CCc1c(O)c(CC)cc2c(C)cc(=O)oc12	10	15	-4	-5	+	-16
C/C=C/c1cccc(-c2nc(C(=O)N3CCOCC3)cc3c2[C@@H](CCO)N(C(=O)NC(C)C)C3)c1	·	·	·	·	-5	·
COc1cccc(CC(=O)OCC(=O)NC(=O)c2ccc(OC(F)F)cc2)c1	1	-1	2	1	-6	·
COC(=O)C[C@H](NC(=O)Cn1cnc2c(SC)nc(N)nc21)C(=O)OC	2	-2	·	1	-6	·
Cc1cc(=O)[nH]c2cc(O)ccc12	3	28	0	6	·	0
COc1cc(/C=N/Nc2cccc3cccnc23)cc(OC)c1O	2	36	-8	0	-4	30*
COc1cc(O)c(C(CC(=O)N2CCCC2)c2ccc(N(C)C)cc2)c(OC)c1 (centres undefined)	0	98*	-8	2	-6	·
CCOC(=O)CSc1nc2c(sc(=S)n2-c2ccccc2)c(=O)n1-c1ccc(OC)cc1OC	1	·	18	8	-19	30*
CCc1c(C)sc(NC(=O)c2cc(CC(C)C)on2)c1C#N	1	2	15	-1	-10	13
CC1CCCCN1S(=O)(=O)c1ccc(C(=O)Nc2nnc(-c3ccncc3)o2)cc1 (centres undefined)	4	81*	-6	0	-5	-3
CCNc1ccc(S(=O)(=O)N(C)C)cc1NCC(=O)Nc1ccccc1F	0	99*	-10	1	-3	22
COc1ccc(OC)c2sc(N3CCN(C(=O)c4ccc5ncsc5c4)CC3)nc12	4	-22	1	2	-5	·
